The target of test [1] is Proto-oncogene tyrosine-protein kinase Src (Homo sapiens) (UniProt P12931). The following applies: at 10 µM.
For test [2], the target named is Ribosomal protein S6 kinase beta-1 (Homo sapiens) (UniProt P23443). The following applies: at 1 µM.
The target is the same in test [3]. As to conditions: at 10 µM.
Test [4] deals with Serine/threonine-protein kinase Nek7 (Homo sapiens) (UniProt Q8TDX7). The following applies: at 1 µM.
For test [5] the target is unchanged. As to conditions: at 10 µM.
For test [6], the target named is T1, Serine/threonine-protein kinase NLK (Homo sapiens) (UniProt Q9UBE8).
T1 sequence (whole entry): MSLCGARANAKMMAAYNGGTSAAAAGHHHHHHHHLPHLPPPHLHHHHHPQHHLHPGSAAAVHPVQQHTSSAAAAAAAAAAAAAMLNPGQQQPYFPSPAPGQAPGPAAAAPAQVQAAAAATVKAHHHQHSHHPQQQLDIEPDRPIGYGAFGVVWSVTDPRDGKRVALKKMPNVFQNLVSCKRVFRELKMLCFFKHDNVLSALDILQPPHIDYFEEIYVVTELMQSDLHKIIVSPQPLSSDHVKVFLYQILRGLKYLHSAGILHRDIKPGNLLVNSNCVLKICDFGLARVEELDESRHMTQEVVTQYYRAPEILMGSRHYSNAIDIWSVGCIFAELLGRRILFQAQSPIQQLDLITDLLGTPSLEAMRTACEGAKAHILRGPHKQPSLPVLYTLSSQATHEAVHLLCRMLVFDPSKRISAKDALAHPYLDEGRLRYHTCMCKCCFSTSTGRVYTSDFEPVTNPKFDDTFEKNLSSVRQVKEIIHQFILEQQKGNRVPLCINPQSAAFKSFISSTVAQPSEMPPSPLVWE
The following applies: at 1 µM.

In test [7] the target is Serine/threonine-protein kinase PAK 2 (Homo sapiens) (UniProt Q13177). As to conditions: at 1 µM.
Test [8] has the same target. As to conditions: at 10 µM.
In test [9] the target is T1, Serine/threonine-protein kinase NLK (Homo sapiens). As to conditions: at 10 µM.
In test [10] the target is Proto-oncogene tyrosine-protein kinase Src (Homo sapiens) (UniProt P12931). As to conditions: at 1 µM.
The target in test [11] is Serine/threonine-protein kinase mTOR (Homo sapiens) (UniProt P42345). The following applies: at 1 µM.
For test [12] the target is unchanged. The following applies: at 10 µM.
The target is the same in test [13]. The following applies: at 1 µM. The source holds these as a separate data set.
For test [14] the target is unchanged. As to conditions: at 10 µM. The source holds these as a separate data set.
In test [15] the target is Serine/threonine-protein kinase Nek6 (Homo sapiens) (UniProt Q9HC98). As to conditions: at 10 µM.
Test [16] concerns the target Serine/threonine-protein kinase PAK 4 (Homo sapiens) (UniProt O96013). As to conditions: at 1 µM.
Test [17] shares this target. The following applies: at 10 µM.
Test [18] concerns the target T2, Eukaryotic elongation factor 2 kinase (Homo sapiens) (UniProt O00418).
T2 sequence (whole entry): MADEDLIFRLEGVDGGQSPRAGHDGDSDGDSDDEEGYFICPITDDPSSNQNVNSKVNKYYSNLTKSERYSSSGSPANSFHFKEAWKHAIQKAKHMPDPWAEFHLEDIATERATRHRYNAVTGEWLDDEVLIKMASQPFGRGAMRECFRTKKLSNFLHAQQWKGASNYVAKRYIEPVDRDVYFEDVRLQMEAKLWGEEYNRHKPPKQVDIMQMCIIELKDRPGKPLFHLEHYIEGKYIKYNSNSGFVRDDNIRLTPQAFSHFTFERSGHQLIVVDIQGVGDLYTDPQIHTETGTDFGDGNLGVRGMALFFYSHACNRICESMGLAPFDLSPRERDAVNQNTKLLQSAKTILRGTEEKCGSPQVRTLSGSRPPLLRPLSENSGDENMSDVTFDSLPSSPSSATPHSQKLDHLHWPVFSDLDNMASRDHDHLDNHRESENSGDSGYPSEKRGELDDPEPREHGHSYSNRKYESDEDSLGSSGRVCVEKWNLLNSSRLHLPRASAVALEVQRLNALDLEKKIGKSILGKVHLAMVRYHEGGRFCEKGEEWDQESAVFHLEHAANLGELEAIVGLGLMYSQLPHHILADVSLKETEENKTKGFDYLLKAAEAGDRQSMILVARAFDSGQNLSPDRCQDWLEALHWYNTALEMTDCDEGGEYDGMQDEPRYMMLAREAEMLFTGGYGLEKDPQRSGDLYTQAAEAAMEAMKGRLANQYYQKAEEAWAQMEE
The following applies: at 1 µM.

For test [19], the target named is T2, Eukaryotic elongation factor 2 kinase (Homo sapiens). The following applies: at 10 µM.
For test [20], the target named is Serine/threonine-protein kinase Nek6 (Homo sapiens) (UniProt Q9HC98). As to conditions: at 1 µM.

One may read the residual activity as the signal under treatment as a percentage of the control signal.

Sequence of Serine/threonine-protein kinase PAK 4 (Homo sapiens) (O96013 whole entry, looked up): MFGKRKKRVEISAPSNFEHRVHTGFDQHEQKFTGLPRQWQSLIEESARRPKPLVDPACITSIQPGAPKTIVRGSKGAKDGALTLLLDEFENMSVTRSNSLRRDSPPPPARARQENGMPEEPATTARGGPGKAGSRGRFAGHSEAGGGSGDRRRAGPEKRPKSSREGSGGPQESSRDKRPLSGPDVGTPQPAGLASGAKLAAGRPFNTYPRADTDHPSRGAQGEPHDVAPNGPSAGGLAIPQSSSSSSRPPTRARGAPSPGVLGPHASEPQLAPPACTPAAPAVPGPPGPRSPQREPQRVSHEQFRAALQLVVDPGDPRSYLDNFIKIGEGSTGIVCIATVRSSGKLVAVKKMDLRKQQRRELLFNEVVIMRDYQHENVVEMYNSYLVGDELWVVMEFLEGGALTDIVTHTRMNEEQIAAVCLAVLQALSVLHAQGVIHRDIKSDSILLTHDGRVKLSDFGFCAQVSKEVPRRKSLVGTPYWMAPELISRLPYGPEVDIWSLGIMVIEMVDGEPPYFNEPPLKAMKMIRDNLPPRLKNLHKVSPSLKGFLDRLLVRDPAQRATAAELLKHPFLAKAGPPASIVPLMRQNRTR
Sequence of Ribosomal protein S6 kinase beta-1 (Homo sapiens) (P23443 whole entry, looked up): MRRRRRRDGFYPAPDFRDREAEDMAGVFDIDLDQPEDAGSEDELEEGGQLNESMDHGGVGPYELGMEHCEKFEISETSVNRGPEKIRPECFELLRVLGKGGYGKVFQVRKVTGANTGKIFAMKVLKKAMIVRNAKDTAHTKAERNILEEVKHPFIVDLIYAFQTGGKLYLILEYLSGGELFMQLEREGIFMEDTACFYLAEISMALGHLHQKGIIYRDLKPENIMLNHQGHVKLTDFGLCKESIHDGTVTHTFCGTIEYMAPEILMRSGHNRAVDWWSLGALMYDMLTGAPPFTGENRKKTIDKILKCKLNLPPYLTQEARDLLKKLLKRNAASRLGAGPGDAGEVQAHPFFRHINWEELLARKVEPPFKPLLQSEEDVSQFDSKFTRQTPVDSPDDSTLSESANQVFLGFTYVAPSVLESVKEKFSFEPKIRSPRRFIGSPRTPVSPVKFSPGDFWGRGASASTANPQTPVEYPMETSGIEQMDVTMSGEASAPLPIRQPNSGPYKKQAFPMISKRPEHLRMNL
Sequence of Serine/threonine-protein kinase Nek6 (Homo sapiens) (Q9HC98 whole entry): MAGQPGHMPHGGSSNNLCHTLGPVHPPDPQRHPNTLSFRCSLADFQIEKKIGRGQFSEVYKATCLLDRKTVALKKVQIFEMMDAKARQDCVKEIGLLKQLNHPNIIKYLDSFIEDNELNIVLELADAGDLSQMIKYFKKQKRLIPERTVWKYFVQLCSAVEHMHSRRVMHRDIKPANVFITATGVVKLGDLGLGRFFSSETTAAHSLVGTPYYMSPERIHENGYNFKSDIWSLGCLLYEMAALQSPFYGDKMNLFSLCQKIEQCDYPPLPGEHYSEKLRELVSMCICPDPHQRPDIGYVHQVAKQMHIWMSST
Sequence of Proto-oncogene tyrosine-protein kinase Src (Homo sapiens) (P12931 2-536 limits assumed): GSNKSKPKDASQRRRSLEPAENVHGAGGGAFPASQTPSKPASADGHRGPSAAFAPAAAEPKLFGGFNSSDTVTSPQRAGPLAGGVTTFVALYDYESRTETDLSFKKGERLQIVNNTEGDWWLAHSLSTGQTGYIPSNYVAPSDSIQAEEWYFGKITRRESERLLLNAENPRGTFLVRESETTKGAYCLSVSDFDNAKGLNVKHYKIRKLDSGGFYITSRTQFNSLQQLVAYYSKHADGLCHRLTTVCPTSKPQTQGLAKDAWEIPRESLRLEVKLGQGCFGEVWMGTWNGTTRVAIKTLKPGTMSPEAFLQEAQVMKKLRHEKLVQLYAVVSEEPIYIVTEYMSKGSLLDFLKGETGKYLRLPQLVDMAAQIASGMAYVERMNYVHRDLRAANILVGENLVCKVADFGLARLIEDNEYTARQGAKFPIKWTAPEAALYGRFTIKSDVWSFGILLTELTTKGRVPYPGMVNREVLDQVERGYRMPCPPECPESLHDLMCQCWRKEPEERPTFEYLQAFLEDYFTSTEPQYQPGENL
Sequence of Serine/threonine-protein kinase PAK 2 (Homo sapiens) (Q13177 whole entry): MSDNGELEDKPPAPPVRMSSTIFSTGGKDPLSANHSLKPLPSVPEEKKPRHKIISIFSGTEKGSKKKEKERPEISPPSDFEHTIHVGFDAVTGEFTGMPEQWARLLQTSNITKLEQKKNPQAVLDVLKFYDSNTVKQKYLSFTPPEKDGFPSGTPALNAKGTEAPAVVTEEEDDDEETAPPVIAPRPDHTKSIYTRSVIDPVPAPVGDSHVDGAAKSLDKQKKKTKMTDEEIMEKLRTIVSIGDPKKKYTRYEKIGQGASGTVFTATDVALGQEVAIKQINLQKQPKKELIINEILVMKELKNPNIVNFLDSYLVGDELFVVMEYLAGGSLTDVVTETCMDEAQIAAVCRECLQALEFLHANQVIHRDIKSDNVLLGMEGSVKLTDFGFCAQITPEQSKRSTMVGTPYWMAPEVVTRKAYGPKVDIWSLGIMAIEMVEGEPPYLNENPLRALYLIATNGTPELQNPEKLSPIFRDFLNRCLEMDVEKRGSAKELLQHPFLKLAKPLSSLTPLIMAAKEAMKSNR
Sequence of Serine/threonine-protein kinase Nek7 (Homo sapiens) (Q8TDX7 whole entry, looked up): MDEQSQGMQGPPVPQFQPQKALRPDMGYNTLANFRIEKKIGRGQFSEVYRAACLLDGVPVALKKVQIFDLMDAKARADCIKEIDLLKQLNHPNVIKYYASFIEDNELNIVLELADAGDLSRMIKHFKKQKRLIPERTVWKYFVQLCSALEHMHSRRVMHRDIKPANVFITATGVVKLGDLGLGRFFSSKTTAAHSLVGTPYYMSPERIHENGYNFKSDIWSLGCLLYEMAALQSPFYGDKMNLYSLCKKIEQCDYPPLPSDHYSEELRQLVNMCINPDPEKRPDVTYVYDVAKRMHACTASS

As to `O=C1c2ccccc2-c2nc3nnnn3nc21`, the residual activity in test [1] is 112%; in [2] it was 83%; in test [3] it was 64%; in test [4], 116% (inactive); in [5], 105% (inactive); in test [6], 112%. Also, the residual activity was 101% in test [7] and 75% in test [8].
With `COc1cc(OC)c(/C=C2\C(=O)Nc3ccccc32)c(OC)c1`, the residual activity in test [1] was determined as 86%; in test [2], 124%; in [3] it was 63%; in test [6], 92%; in test [9], 86%; in [7], 97%.
For the compound `COc1cc2ncnc(Nc3ccc(OCc4ccccc4)cc3)c2cc1OC`, the residual activity in test [10] stood at 81%; in test [1], 77%; in [11], 96%; in test [12], 107%; in test [13], 105%; in test [14], 97%. Further, the residual activity in test [2] is 82%; in test [3], 53%; in test [15], 94%; in test [4], 98% (inactive); in [5], 89% (inactive); in test [6], 111%. Moreover, the residual activity in test [9] was determined as 90%; in test [7], 113%; in test [8] it was 99%; in test [16], 107%; in test [17] it was 97%.
With `COc1ccc2c(c1)/C(=C/c1cnc[nH]1)C(=O)N2`, the residual activity came out at 73% in [12]; 71% in test [14]; 70% in test [6]; 19% in test [9]; 46% in [17].
For `O=[N+]([O-])/C=C/c1ccc2c(c1)OCO2`, the residual activity worked out at 89% in [10]; 106% in test [1]; 106% in test [11]; 77% in test [14]; 137% in test [2]; 87% in [3]. For the same compound, the residual activity in test [15] was 113%; in test [4], 99% (inactive); in test [5], 114% (inactive); in test [6], 107%; in test [9] it was 95%; in test [7], 111%. Besides, the residual activity in test [8] came to 100%; in test [16], 91%; in [17], 93%.
As for `C[S+]([O-])c1ccc(-c2nc(-c3ccc(F)cc3)c(-c3ccncc3)[nH]2)cc1` (stereo not given), the residual activity is 112% in test [10]; 65% in test [1]; 111% (inactive) in test [18]; 91% in test [19]; 106% in test [11]; 89% in test [12]. The residual activity is 86% in test [13]; 96% in [14]; 103% in [2]; 87% in [3]; 112% (inactive) in test [20]; 103% in test [15]. The residual activity is 101% (inactive) in [4]; 116% (inactive) in [5]; 62% in test [6]; 24% in [9]; 110% in test [7]; 100% in test [8]. The residual activity in test [16] and in [17] was 106% throughout.
Consider `c1cc(-c2cnn3cc(-c4ccc(OCCN5CCCCC5)cc4)cnc23)ccn1`, for which the residual activity in test [10] is 75%; in [1], 9%; in test [14], 84%; in test [2] it was 86%; in test [3], 34%; in test [20], 118% (inactive). In addition, the residual activity in [15] was 106%; in test [4], 106% (inactive); in [5], 104% (inactive); in [6] it was 86%; in test [9] it was 34%; in test [7], 118%. In addition, the figures for the residual activity in [8], in [16] and in test [17] were 103%, 84% and 77%, respectively.
Regarding `O=C1Nc2ccc3ncsc3c2/C1=C/c1c[nH]cn1`, the residual activity in [10] amounted to 70%; in [1] it was 40%; in test [11], 73%; in [12], 73%; in [13] it was 99%; in test [14] it was 95%. In addition, the residual activity is 46% in test [2]; 8% in test [3]; 80% (inactive) in test [20]; 77% in [15]; 84% (inactive) in [4]; 63% (inactive) in [5]. Moreover, the residual activity in test [6] amounted to 29%; in test [9], 5%; in test [7] it was 96%; in test [8], 54%; in test [16], 67%; in [17], 22%.
Regarding `CCc1nc(-c2ccc(OC)cc2)[nH]c1-c1ccncc1`, the residual activity in [13] was 103%; in test [14], 73%; in [3], 62%; in test [20], 116% (inactive); in test [15], 117%; in [4] it was 106% (inactive). In addition, the residual activity in test [5] is 104% (inactive); in test [7], 107%; in test [8] it was 110%; in [16] it was 111%; in test [17], 100%.
